# Results as given in PubChem BioAssay AID1463 (National Center for Advancing Translational Sciences (NCATS), 2008).
# The whole screen tested about 280,000 compounds, of which about 2,600 (0.93%) were called active. Not shown: some 8% with an inconclusive outcome. Calls come from the whole dose curve; as a rule, active = well fitted curve in the direction sought with a large enough effect; inconclusive = small, poorly fitted or top-dose-only effect; inactive = flat fitted curve, though single readings scatter. What follows is part of a selection rich in actives, with near analogues and random picks from the rest. A call without a number means that no potency is given here.
# Assay: Counterscreen qHTS for Inhibitors of Tau Fibril Formation, Fluorescence Polarization; note: nearly all actives have a fitted effect of over 55% in size
# Details: tau K18 P301L (four-repeat tau fragment) Alexa594 fluorescence, heparin fibrillization; series mostly up to 57.7 µM
# Outline: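 Human K18 P301L tau (15 uM unlabeled plus 0.24 uM Alexa 594-labeled, final) in 100 mM sodium acetate pH 7 was mixed with compound and 20 uM heparin and incubated 6 hr at 37 C.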
# Potency is the fitted concentration of half-maximal effect; tags give direction and shape of the fitted curve or compound fluorescence and quenching.
row,SMILES,Potency
1,CC1CCN(S(=O)(=O)c2ccc3c(c2)N(CC(=O)NCCc2ccccc2)C(=O)CO3)CC1,inactive
2,CCOC(=O)c1csc(NC(=O)Nc2cccc(OC)c2)n1,inactive
3,Cc1ccc(NC(=O)CSc2nc3ccccc3c3nc(CCn4cncc4C)nn23)cc1F,inactive
4,c1ccc(Nc2n[nH]nc2-c2ccccc2)cc1,inactive
5,C/C(=N\Nc1cccc(C(=O)O)c1)c1ccc2c(c1)Nc1ccccc1S2,11.2 µM [quencher] (active)
6,COC(=O)c1sccc1S(=O)(=O)N(CC(=O)Nc1ccc(C)c(F)c1)c1ccc(C)c(C)c1,inactive
7,COc1ccc(CNc2nc(-c3ccc(Cl)cc3)nn2C(=O)c2ccccc2)cc1,inactive
8,COc1ccc(-c2[nH]ncc2CN(C)Cc2c(C)n[nH]c2C)c(OC)c1,inactive
9,COc1ccc(Br)cc1C1CC(=O)Nc2c1c(C)nn2-c1nc(C)cc(C)n1 (centres undefined),inactive
10,COC(=O)CCNC(=O)c1ccc2[nH]c(C)c(C)c2c1,inactive
11,Cc1cc(OCC(=O)NCC2(N(C)C)CCCCC2)cc(C)c1Cl,inactive
12,COC(=O)c1ccc(NC(=O)c2cnn(-c3ccc(Cl)cc3)c2C2CCN(C(=O)OC(C)(C)C)CC2)cc1,inactive
13,CN(C)c1ccc(C(CNC(=O)c2ccc(F)cc2)c2c[nH]c3ccccc23)cc1 (centres undefined),25.1 µM [quencher] (active)
14,COc1ccc(OC)c(Nc2nc(-c3ccc(O)c(O)c3)cs2)c1,14.1 µM [quencher] (active)
15,Cc1ccc2nc(-c3ccc(O)cc3)c(Nc3ccc4c(c3)OCO4)n2c1,17.8 µM [quencher] (active)
16,CCS(=O)(=O)N1CCc2cc(C(=O)N3CCN(c4ccccc4OC)CC3)ccc21,inactive
17,CCN1/C(=C/C(=S)Nc2ccccc2)Sc2ccccc21,10 µM [quencher] (active)
18,Cc1nc2ccn(Cc3cccnc3)c(=O)c2cc1C(=O)N1CCN(c2ccccc2F)CC1,inactive
19,Cc1cc(C)cc(Nc2ncnc3onc(-c4ccc(F)cc4)c23)c1,inactive
20,COc1ccc(/C=C/C(=O)Nc2ccc3c(c2)OCCO3)cc1OC,inactive
21,COc1ccc(Cl)cc1NC(=O)c1sc2nc3c(cc2c1N)CN(C)CC3,10 µM [quencher] (active)
22,Cc1csc(NC(=O)Nc2ccccc2[N+](=O)[O-])n1,inactive
23,CN(c1ccc(OCC(=O)NC2=NCCS2)cc1)S(=O)(=O)c1ccc(F)cc1,inactive
24,CCN(CC)c1ccc2oc(=O)c(C)nc2c1,12.6 µM [quencher] (active)
25,COc1ccccc1CNC(=O)c1ccc(NC(=O)N2CC(C)Sc3ccccc32)cc1 (centres undefined),inactive
26,O=C(CSCc1cnn(-c2ccccc2)c1-n1cccc1)NCc1ccccc1Br,inactive
27,Oc1ccc(/C=N/NC2=NCCCCC2)c(O)c1,inactive
28,O=C(NCC(c1ccc2c(c1)OCO2)N1CCN(c2ccccc2)CC1)C(=O)Nc1ccccc1F (centres undefined),inactive
29,COc1ccccc1Cc1nc2ccccc2nc1SCC(=O)N1CCCc2ccccc21,inactive
